This note sets out measurements from PubChem BioAssay (NCI).

What all share (assay): NCI-60 one-dose screen, 48 h (100 = growth as untreated, 0 = no growth, -100 = all killed)
One assay has as its system T-47D breast. The settings on record: 10 µM unless noted.
Another assay concerns MDA-MB-435 melanoma. The note with it: 10 µM unless noted.
For the next assay, the system named is SW-620 colon. The settings on record: 10 µM unless noted.
Another assay deals with MCF7 breast. The note with it: 10 µM unless noted.
The test system of another assay is HCT-116 colon. The settings on record: 10 µM unless noted.
The next assay concerns HCC-2998 colon. The settings on record: 10 µM.
Another assay relates to KM12 colon. The note with it: 10 µM unless noted.
A further assay has as its system BT-549 breast. The note with it: 10 µM unless noted.

Each structure is given as a SMILES string. This is part of a sample that, as a whole, favours compounds with a hit. Of some 83,000 tested, about 20% had one in any assay.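 A percent growth of 40 corresponds to 60% growth inhibition; 0 means no net growth; -100 means all cells died. Active threshold: below 10.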 Unmarked numbers belong to inactive results. Calls of active or inactive are those of the source.

With `Cc1cc(-c2cc(OC(=O)c3ccccc3)ccc2Cl)cc2nnc(Nc3ccc(OCCN4CCCC4)cc3)nc12`, the growth in the assay on T-47D breast is 91.8%; with MDA-MB-435 melanoma, -70.6% (active); in the assay with SW-620 colon, 105%; in the assay on MCF7 breast it was 3.92% (active); in the assay with HCT-116 colon, 55.5%; with HCC-2998 colon it was 109%. The growth in the assay with KM12 colon was 90.5%.
Regarding `COc1ncc(-c2ccc3nccc(-c4ccnnc4)c3c2)cc1NS(=O)(=O)c1ccc(F)cc1F`, the growth in the assay on T-47D breast is -25.3% (active); in the assay with MDA-MB-435 melanoma, -78% (active); in the assay on SW-620 colon, -30.9% (active); in the assay with MCF7 breast, 8.48% (active); with HCT-116 colon it was -48.7% (active); in the assay on HCC-2998 colon, -78.4% (active). Further, the growth in the assay on KM12 colon was -60.5% (active).
As to `CC(=Nc1ccccc1)C1=C(O)C(Cc2ccc(O)cc2)NC1=O` (centres undefined), the growth in the assay on T-47D breast was 67.4%; with BT-549 breast, 15.2%; with SW-620 colon it was 15.6%; in the assay with MCF7 breast it was 10%; with HCT-116 colon it was 3.3% (active); in the assay on KM12 colon, -35.5% (active).
Turning to `CC(=O)OCCC/C(=C\c1ccc2ccccc2c1)[N+](=O)[O-]`, the growth with T-47D breast was -50.9% (active); in the assay with MDA-MB-435 melanoma, -41.6% (active); with SW-620 colon it was -71.6% (active); with MCF7 breast, -85.2% (active); with HCT-116 colon, -100% (active); in the assay on HCC-2998 colon, -92.7% (active). Moreover, the growth with KM12 colon was -86.7% (active).
With `N#CC[C@H](C1CCCC1)n1cc(-c2ncnc3[nH]ccc23)cn1`, the growth is 72% in the assay with T-47D breast; 69.8% with MDA-MB-435 melanoma; 73.2% with SW-620 colon; 41.5% with MCF7 breast; 39.4% in the assay with HCT-116 colon; 85.8% with HCC-2998 colon. For the same molecule, the growth with KM12 colon was 19.1%.
`CN1CCN(CCCOc2cccc3nc(Nc4ccc(Cl)c(C(F)(F)F)c4)ccc23)CC1`: the growth in the assay with T-47D breast is 16.4%; with MDA-MB-435 melanoma, -21.4% (active); in the assay with SW-620 colon, -54.8% (active); with MCF7 breast, -67.3% (active); in the assay on HCT-116 colon it was -82.7% (active); in the assay on HCC-2998 colon, -90.8% (active). The growth with KM12 colon is -78% (active).
As to `O=C(Nc1cccc([N+](=O)[O-])c1)c1ccc(Cl)c(Cl)c1`, the growth was 54.8% in the assay with T-47D breast; 92% in the assay with MDA-MB-435 melanoma; 96.2% in the assay with SW-620 colon; 49% in the assay on MCF7 breast; 56.8% in the assay with HCT-116 colon; 120% with HCC-2998 colon. Also, the growth in the assay on KM12 colon is 93.8%.
Regarding `Cc1cc([C@@H](C)Nc2ccccc2C(=O)O)c2nc(N3CCOCC3)cc(=O)n2c1`, the growth was -27.6% (active) with T-47D breast; 58% in the assay with MDA-MB-435 melanoma; 35% in the assay on SW-620 colon; 16.4% in the assay on MCF7 breast; 23% with HCT-116 colon; 60.1% with HCC-2998 colon. The growth in the assay on KM12 colon is 57%.
`COc1cc2c(cc1O)c(=O)n(CCN(C)C)c1c3cc4c(cc3ncc21)OCO4`: the growth was 4.79% (active) with T-47D breast; -59.7% (active) with MDA-MB-435 melanoma; 1.96% (active) in the assay with SW-620 colon; 2.14% (active) with MCF7 breast; 2.63% (active) in the assay with HCT-116 colon; -38.6% (active) in the assay with HCC-2998 colon. Besides, in the assay on KM12 colon, the growth was -11.6% (active).
Consider `Cc1c(N)ccc(-c2ccc(N)c(C)c2S(=O)(=O)O)c1S(=O)(=O)O`, for which the growth is 106% in the assay on T-47D breast; 114% in the assay with MDA-MB-435 melanoma; 109% in the assay on SW-620 colon; 108% in the assay with MCF7 breast; 101% in the assay with HCT-116 colon; 102% in the assay on HCC-2998 colon. Moreover, in the assay on KM12 colon, the growth was 116%.
For the molecule `COC(=O)C1=C(C(=O)OC)C23C=C(C)C1C2=C(C)C1(CC1)[C@@](C)(O)C3=O` (some centres undefined), the growth in the assay on T-47D breast is -3.03% (active); with BT-549 breast it was -35.7% (active); in the assay with SW-620 colon it was 78.1%; in the assay on MCF7 breast it was 11.3%; in the assay on HCT-116 colon, 5.3% (active); with KM12 colon, 29.6%.
Turning to `NC1(C(=O)N[C@@H](CCO)c2ccc(Cl)cc2)CCN(c2ncnc3[nH]ccc23)CC1`, the growth in the assay on T-47D breast is 11.7%; with MDA-MB-435 melanoma, 26.3%; in the assay on SW-620 colon it was 62.7%; with MCF7 breast, 27.4%; in the assay on HCT-116 colon, 45.7%; with HCC-2998 colon, 46.8%. Also, the growth in the assay with KM12 colon is 5.76% (active).
As for `CCN1/C(=C/C=C/c2n(-c3ccccc3)c3ccc(-c4nc5ccccc5s4)cc3[n+]2CC)N(c2ccccc2)c2ccc(-c3nc4ccccc4s3)cc21`, the growth was 5.56% (active) with T-47D breast; -41.1% (active) with MDA-MB-435 melanoma; 16.7% in the assay on SW-620 colon; 11.2% in the assay on MCF7 breast; 10.8% in the assay on HCT-116 colon; 33.3% with HCC-2998 colon. Besides, the growth in the assay with KM12 colon is 10.6%.
As to `O=[N+]([O-])c1cc(Br)cc2c1[nH]c1ccc(Br)cc12`, the growth in the assay on T-47D breast is 42.9%; in the assay with MDA-MB-435 melanoma, 86.4%; with SW-620 colon, 67%; with MCF7 breast, 45.8%; with HCT-116 colon, 36.6%; with HCC-2998 colon, 94.3%. Besides, the growth in the assay on KM12 colon was 71.4%.
On to `C=C1C(=O)O[C@H]2[C@H]1CC/C(C=Nc1c(N)cc(C(F)(F)F)cc1C(F)(F)F)=C\CC[C@@]1(C)O[C@@H]21`, for which the growth was -27% (active) in the assay on T-47D breast; -71.9% (active) in the assay with MDA-MB-435 melanoma; -54.9% (active) with SW-620 colon; -2.09% (active) in the assay on MCF7 breast; -72.8% (active) in the assay on HCT-116 colon; -77.5% (active) in the assay on HCC-2998 colon. Further, in the assay with KM12 colon, the growth was 14.4%.
With `C[C@@H](Oc1cc(C(=O)Nc2ccc(C(=O)N3CCN(C)CC3)cc2)nnc1N)c1c(Cl)ccc(F)c1Cl`, the growth was 59.4% in the assay with T-47D breast; 71.7% in the assay on BT-549 breast; 98.1% in the assay on SW-620 colon; 47.1% in the assay with MCF7 breast; 49.4% in the assay on HCT-116 colon; 23% in the assay on KM12 colon.
